Screens (PubChem)
D2 PAM-1 – positive allosteric modulators of human D2 dopamine receptor; P14416; HEK293 T-REx D2, calcium flux, EC20 dopamine potentiation; potentiation, % at 10 µM; hit rate 0.34% among 340,000;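 active = potentiation over 3 SD above the plate norm, cut at about 30% in these data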; also: 0% is about no effect
Target sequence (P14416 whole entry, looked up): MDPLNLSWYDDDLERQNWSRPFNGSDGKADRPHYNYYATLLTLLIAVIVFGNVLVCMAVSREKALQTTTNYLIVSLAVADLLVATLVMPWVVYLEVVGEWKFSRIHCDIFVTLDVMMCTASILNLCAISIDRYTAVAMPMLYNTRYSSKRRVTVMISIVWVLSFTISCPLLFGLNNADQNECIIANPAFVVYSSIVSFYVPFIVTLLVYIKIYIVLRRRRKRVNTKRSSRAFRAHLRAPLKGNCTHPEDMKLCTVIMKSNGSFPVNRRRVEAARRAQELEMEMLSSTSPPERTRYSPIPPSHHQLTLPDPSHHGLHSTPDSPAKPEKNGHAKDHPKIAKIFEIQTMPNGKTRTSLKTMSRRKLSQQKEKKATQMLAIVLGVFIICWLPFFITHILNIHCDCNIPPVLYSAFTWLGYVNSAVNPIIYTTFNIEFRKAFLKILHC
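Potentiation of an EC20 dopamine calcium response is measured in a force-coupled, tetracycline-inducible Hek293 Trex D2 line. Compound-only kinetic reads over 180 s flag agonists before dopamine addition.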
D2 antagonist – D2 dopamine receptor (human) antagonism. AID 485344. HEK293 TREx D2 cells, calcium flux, dopamine EC80. inhibition, % at 10 µM. hit rate 2% among 340,000. P14416; in the data active = inhibition above about 30%; inactive = below that, where a call was filed; also: 0% is about no effect
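Inhibition of EC80 dopamine-driven calcium flux, recorded kinetically, defines activity here; cells are a tetracycline-induced HEK293 T-REx line expressing force-coupled D2.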
D2 PAM-2 – potentiates the human D2 dopamine receptor allosterically; DiscoveRx D2 beta-arrestin cells, luminescence, 90 min; 100% = 57 uM dopamine signal; potentiation, % (concentration not given with the values); hit rate 0.23% among 360,000; P14416; in the data active = potentiation above about 50%; inconclusive = mostly about 30% to 49%
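D2 cells co-treated with compound plus 50 nM dopamine (EC20) for 90 min at 37 deg C to detect potentiation. Beta-arrestin recruitment was read as enzyme-fragment luminescence after 1 h at ambient temperature. Full response was set by 57 uM dopamine.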
D2 ag-1 – agonists of human D2 dopamine receptor; P14416; HEK293 T-REx D2 cells, calcium flux agonist mode; activation, % at 2 µM; hit rate 0.53% among 340,000; AID 485358;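 active = activation over 3 SD above normal in the single-dose calcium agonist read, cut at about 30% in these data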; also: 0% is about no effect
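Calcium-flux readout, 1 cycle/sec over 180 s following compound pin transfer, in inducible HEK293 Trex D2 cells (force-coupled); dopamine controls included. Positive calcium responses during this window marked compounds as potential agonists.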
D2 ag-2 – human D2 receptor agonism in beta-arrestin assay. DiscoveRx PathHunter D2 beta-arrestin, luminescence, 90 min; 100% = 57 uM dopamine signal. P14416. hit rate 0.084% among 360,000. activation, % (no concentration beside the values); in the data active = activation above about 40%; inconclusive = between about 15% and that limit
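Agonist mode: compounds alone added to overnight-plated D2 PathHunter cells for 90 min at 37 C, with 57 uM final dopamine (EC100) defining full response. Beta-arrestin recruitment detected by chemiluminescent reagent, read after 1 h at ambient temperature.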
Numbers without * were called inactive; ? = inconclusive; nt = not tested or not shown. The list is not random: actives were taken first. Their share in the collection is about 2.4%.

SMILES	D2 PAM-1	D2 antagonist	D2 PAM-2	D2 ag-1	D2 ag-2
COc1ccccc1CNC(=O)C1CCN(S(=O)(=O)c2ccc(N3CCCC3=O)cc2)CC1	5.2	36.8*	-0.2	1.2	-0.7
COc1cc(C(=O)ON=C2C=C(C)C(=O)C(C)=C2)cc(OC)c1OC	2.8	22.1	63.7*	-0.2	15.0
CC(=O)c1c(C)[nH]c(C(=O)COC(=O)C2CC2)c1C	-1.5	32.4*	1.4	-3.0	1.5
CCn1c(SCC(=O)N/N=C/c2ccc(C)o2)nnc1-c1ccccc1	-5.0	56.8*	-9.1	1.1	-3.5
O=C(NCCc1ccc(Cl)cc1)c1ccc(CSCc2ccccc2Cl)o1	-1.2	nt	nt	1.5	nt
N/C(Cc1ccc(Cl)cc1)=N\OC(=O)Cc1ccc([N+](=O)[O-])cc1	2.2	-5.3	85.6*	-1.5	?
CC(C)c1ccc(Nc2nc3ccc(C(=O)c4ccccc4)cc3n3cnnc23)cc1	2.8	nt	nt	-0.8	nt
COc1ccc(C(=O)Nc2c3c(nn2C(C)(C)C)CS(=O)(=O)C3)cc1OC	13.7	35.1*	-6.1	0.3	-4.2
O=C(NCCc1ccc(Cl)cc1)c1cnc2sc(N3CCCC3)nn2c1=O	3.8	nt	nt	0.0	nt
COc1ccc(CNC(=O)CC(c2ccc(OC)cc2)N2Cc3ccccc3C2=O)cc1 (stereo not given)	-12.2	nt	nt	-0.5	nt
COc1ccc(CNc2ccc3cc(S(=O)(=O)N4CCCCC4)ccc3n2)cc1	-3.2	nt	nt	nt	nt
Cc1ccc(S(=O)(=O)N(C)C)cc1NC(=O)Nc1ccccc1	-23.6	84.4*	-24.3	-2.7	-1.3
Cc1ccc2occ(CC(=O)Nc3ccc(S(=O)(=O)N4CCC(C)CC4)cc3)c2c1	-1.4	nt	nt	3.9	nt
Cc1ccc(-c2c(C(=O)N3CCOCC3)oc(=O)c3ccccc23)cc1	-10.2	-5.0	-1.2	-1.0	-0.3
CC(=O)N1c2ccc(S(=O)(=O)N3CCC(C(=O)Nc4cccc(Cl)c4)CC3)cc2CC1C (stereo not given)	-2.5	41.2*	-0.8	0.0	-1.5
COC(=O)c1sccc1S(=O)(=O)N(CC(=O)Nc1cccc(C)c1C)c1ccc(C)c(C)c1	-9.9	nt	nt	1.2	nt
Cc1cc(C(=O)NCCc2ccc(Cl)cc2)c2c(C)nn(-c3cccc(F)c3)c2n1	5.5	nt	nt	-1.3	nt
CC1CN(CCCCOc2ccc(Cl)c3ccccc23)CC(C)O1 (stereo not given)	-23.8	58.3*	-12.2	-2.5	-0.1
COc1ccc(OC)c(NC(=O)CSc2cn(CC(=O)N3CCCCCC3)c3ccccc23)c1	0.0	nt	nt	-0.2	nt
CCOc1ccc(NC(=O)Cc2csc(COc3cccc(C)c3)n2)cc1	-2.6	nt	nt	-1.1	nt
CC(C)CCNC(=O)c1ccc2c(c1)N(C)C(=O)c1ccccc1S2	-21.4	47.4*	-23.0	1.6	-1.8
CC1(OC(=O)C2CCCC2)C(=O)C=C2C=C(c3ccsc3)N(c3ccccc3)C=C2C1=O (stereo not given)	9.0	36.0*	-1.5	0.3	14.9
CCOc1ccccc1N1CCN(C(=O)c2cc3c(s2)CCC3)CC1	-5.7	35.3*	-1.9	-1.8	0.6
O=C(CN1CCCC1)NC(c1ccccc1)c1ccccc1	-6.1	-6.2	-13.0	1.7	-2.1
Nc1c(-c2ccccc2)cnn1-c1cccc(Cl)c1	5.8	-5.2	-1.7	0.7	5.6
SMILES	D2 PAM-1	D2 antagonist	D2 PAM-2	D2 ag-1	D2 ag-2
Cn1cnnc1SCC(=O)Nc1nc(-c2ccccc2)cs1	-6.1	55.6*	-6.7	-0.2	-4.0
NC(=O)CCN1CCN(CCOC2Cc3cc(Cl)ccc3Sc3ccccc32)CC1 (stereo not given)	-24.7	93.9*	-36.6	0.2	2.8
Cc1ccc(OCC(=O)Nc2ccc3nc(SCC(=O)N(C)c4ccccc4)sc3c2)cc1	-27.3	nt	nt	2.4	nt
CCOc1ccc(C(=O)NC2CC(=O)N(c3ccc(C)cc3)C2)cc1OCC (stereo not given)	19.5	nt	nt	0.1	nt
CC(C)Oc1ccc(CNC(=O)c2sc3ncccc3c2-n2cccc2)cc1	-5.8	nt	nt	-1.2	nt
Cc1ccccc1OCC(=O)Nc1ccccc1-c1ccccc1NC(=O)COc1ccccc1C	-2.7	-0.9	-19.9	-0.2	-3.9
CC(=O)Oc1c(Br)cc(N(C(C)=O)S(=O)(=O)c2ccccc2)c2ccccc12	10.9	32.9*	-1.4	-3.5	?
Cc1cc(C)c(C#N)c(N2CCN(Cc3ccc4c(c3)OCO4)CC2)n1	-19.9	97.8*	-36.7	0.1	-5.9
N/C(=N\OC(=O)c1cccc(Br)c1)c1ccc(Br)cc1	-5.4	7.1	100.5*	-0.5	13.3
Cn1c(=O)oc2cc(S(=O)(=O)N3CCC(C(=O)N4CC=C(c5ccccc5)CC4)CC3)ccc21	21.6	40.6*	4.6	0.4	-4.0
CCCc1nn2c(=O)cc(COC(=O)c3ccccc3NC(=O)c3cccs3)nc2s1	6.0	nt	nt	0.6	nt
COc1ccc(OC)c(NC(=O)CNC(c2ccccc2)c2ccccc2)c1	4.3	31.3*	-2.6	-0.5	-4.6
O=c1ccc2ccccc2c2ccccc12	nt	nt	-12.7	nt	-6.9
Cc1ccc(NC(=O)c2nc[nH]c2C(=O)NC2CCN(C(=O)OC(C)(C)C)CC2)cc1	nt	nt	-8.1	nt	-2.2
Cn1c(=O)[nH]c(=O)c2c1nc(CN1CCN(c3ccccc3F)CC1)n2CCCc1ccccc1	31.7*	-13.8	-21.4	0.1	1.4
CCN(CC)C(=O)Cn1c(=O)n(-c2ccc(OC)cc2OC)c(=O)c2c(C)c(C(=O)N(CC)CC)sc21	0.3	nt	nt	0.1	nt
COc1ccccc1N1CCN(CCCNC(=O)c2cnn(-c3ccccc3)c2C2CCN(C(=O)OC(C)(C)C)CC2)CC1	-23.8	nt	nt	3.9	nt
O=C(/C=C/c1ccccc1)N(c1ccccn1)C1CCCCC1	-8.5	20.7	7.7	33.9*	12.8
CC(=O)N1CCc2cc(Br)cc(S(=O)(=O)CCC(=O)N3CCN(c4ccc(F)cc4)CC3)c21	9.8	nt	nt	1.1	nt
COc1cc(OC)cc(C(=O)N/N=C/c2ccc(OC)c(COc3ccc(F)cc3)c2)c1	-14.2	34.2*	-2.6	0.8	4.3
O=C(CSc1ncc2c(n1)-c1ccccc1N(Cc1ccc(Cl)cc1)S2(=O)=O)c1ccc(Cl)cc1	0.5	nt	nt	0.3	nt
CCC(=O)N(Cc1ccco1)Cc1cc2cccc(C)c2n2nnnc12	-2.7	34.0*	-7.8	1.3	6.7
O=C(Nc1ccc(Cl)cc1)NC1CCCCC1Cc1ccco1 (stereo not given)	-7.9	-13.1	-5.1	2.8	-4.9
O=C1c2ccccc2NC2CCCCCN12 (stereo not given)	30.1*	-0.3	-15.7	-1.0	1.0
